Drawing on PubChem BioAssay AID624483 (NMMLSC, 2012), this text covers fluorescence intensity for 93 molecules.

Each structure is given as a SMILES string. The whole screen tested about 360,000 compounds, of which about 11,000 (3.1%) were called active. Roughly 2% stayed inconclusive and do not appear here. Rule as the data show it: active = fluorescence intensity above about 16000; inconclusive = no clear call, values can overlap the other calls; inactive = below that. Many of the other results were omitted from the sample, so actives are more common in it than they were.

The assay is described as follows: compound fluorescence in toxin protease inhibitor counterscreen, primary screen, artefact control for toxin protease inhibitor project, biochemical, multiplex microsphere, HTS (AID 624483). Particulars: compound autofluorescence counterscreen, microsphere flow cytometry; active compounds read high.
Consider `CCC1(C)Cc2c(sc3[nH]c(=S)n(Cc4ccccc4)c(=O)c23)CO1` (stereo not drawn), for which the fluorescence intensity was 2880 (inactive). As to `CC1(Oc2cccc(F)c2)CCN(Cc2ccccc2OC(F)F)C1` (stereo not drawn), the fluorescence intensity is 4130 (inactive). With `CCc1nc2c(OCCOc3ccccc3)cccn2c1N(C)C(=O)c1ccccc1F`, the fluorescence intensity was 3430 (inactive).

For `NC(=O)Cn1c(=O)oc2ccccc21`, the fluorescence intensity is 19700 (active). Next, `COC(=O)c1[nH]c2ccccc2c1NS(=O)(=O)c1ccc(OC)cc1OC`: 20900 (active). Take `O=C(NCc1ccc2c(c1)OCO2)C12CC3CC(CC(C3)C1)C2`: the fluorescence intensity was 21300 (active). For the molecule `C=CCN(CC=C)C(=O)CN1C(=O)c2ccccc2C1=O`, the fluorescence intensity is 16300 (active). On to `CCOc1ccc(-n2c(SCC(N)=O)nnc2-c2ccco2)cc1`, for which the fluorescence intensity is 3680 (inactive). For the molecule `Cn1c(=O)[nH]c(=O)c2c1nc(Br)n2CCCCSc1nc2ccccc2o1`, the fluorescence intensity is 24200 (active). As to `COc1ccc(-c2ccc(C(=O)NC(C)C)c3occc23)c(C)c1`, the fluorescence intensity is 3110 (inactive). Take `CCOc1ccc(C)cc1S(=O)(=O)NC1CCCCCC1`: the fluorescence intensity is 5960 (inactive).

Take `COC(=O)c1ccccc1NS(=O)(=O)c1ccc2[nH]c(=O)[nH]c2c1`: the fluorescence intensity is 2520 (inactive). As to `CCn1c(SCC(=O)Nc2cc(C)ccc2C)nnc1-c1cnccn1`, the fluorescence intensity was 4580 (inactive). For the molecule `N=c1c2c3c(sc2nc2n1CCCCC2)CCCC3`, the fluorescence intensity was 2860 (inactive). Then `CCCNC(=O)C1(C)CCCN(C(=O)c2oc3ccccc3c2C)C1` (stereo not drawn), with 3630 (inactive); and `O=C(CN1CCN(c2ccc(F)cc2)CC1)Nc1cccc(C(F)(F)F)c1`, with 2100 (inactive); and `CCOc1ccc(-c2nc(C)sc2CC(=O)O)cc1`, with 22400 (active).

For the molecule `Cc1ccc(-c2nn(-c3ccccc3)cc2C(=O)NCCCN2CCCC2=O)cc1`, the fluorescence intensity is 4630 (inactive). As for `Cn1c(CN2CCOCC2)nc2cc(NC(=O)c3ccc(Cl)cc3)ccc21`, the fluorescence intensity is 4450 (inactive). Regarding `CC(C)CC(=O)Nc1nnc(S(=O)(=O)N(C)c2ccc(Cl)cc2)s1`, the fluorescence intensity is 4020 (inactive). Next, `CCCc1nc2c3ccccc3ccn2c1Cc1ccccc1C(F)(F)F`: 5310 (inactive); `OC[C@@H]1CN(Cc2cccs2)C[C@H](n2cnc3c(Nc4ccccc4)ncnc32)O1`: 2850 (inactive); `Cc1ccc(S(=O)(=O)Nc2ccc3ncccc3c2)cc1`: 22700 (active).

Turning to `CCOC(=O)C1(CCOC)CCN(Cc2ccc(C(=O)OC)cc2)CC1`, the fluorescence intensity is 4510 (inactive). Take `COc1ccc(CC(N)c2csc(NC(=O)Cc3ccccc3)n2)cc1` (stereo not drawn): the fluorescence intensity is 3080 (inactive). Turning to `O=C(CN1CCN(C/C=C/c2ccccc2)CC1)Nc1ccc(F)cc1F`, the fluorescence intensity was 4560 (inactive). Then `Cc1cccc(C)c1-n1nnnc1C1(C)CCC(=O)N1CCOc1ccccc1` (stereo not drawn), with 6150 (inactive); and `O=C(OCC#CCSc1nnc(-c2ccncc2)o1)c1sc2ccccc2c1Cl`, with 2840 (inactive). Regarding `N#C/C(=C\c1cccnc1)C(=O)Nc1ccc(SC(F)F)cc1`, the fluorescence intensity is 3830 (inactive). On to `O=C1C(=O)N(c2ccccc2)c2ccccc21`, for which the fluorescence intensity is 22200 (active).

Turning to `Cc1nc(Nc2ccc(S(=O)(=O)N3CCCC3)cc2)c2nnn(Cc3ccccc3)c2n1`, the fluorescence intensity was 2010 (inactive).

In the case of `COc1cc(OC)cc(C(=O)NCC(=O)OCc2csc(-c3ccccc3)n2)c1`, the fluorescence intensity is 9780 (inactive). As for `Cc1ccc(CN2CC(N3CCC(Cc4ccccc4)CC3)CS2(=O)=O)cc1` (stereo not drawn), the fluorescence intensity was 6680 (inactive).

Consider `O=C(NCCCNC(=O)c1ccccc1Cl)c1cnccn1`, for which the fluorescence intensity is 4420 (inactive). Regarding `COc1ccc2c(CC(=O)NNC(=O)c3ccccc3F)coc2c1`, the fluorescence intensity was 2950 (inactive). Take `COc1ccc(CCn2c(NCCCN3CCOCC3)nc3c2c(=O)[nH]c(=O)n3C)cc1`: the fluorescence intensity is 4180 (inactive).

For the molecule `COC(=O)c1ccc(OCC(O)CN(CCO)CC(O)Cn2ccc3ccccc32)cc1` (stereo not drawn), the fluorescence intensity was 2540 (inactive). In the case of `CCOC(=O)c1cc(-c2nnc(-c3cc(OC)c(OC)c(OC)c3)o2)c(C)nc1C`, the fluorescence intensity is 3800 (inactive). On to `CCOC(=O)C1CCN(C(=O)COc2cccc3ccccc23)CC1`, for which the fluorescence intensity was 5570 (inactive). For `Cc1ccc(-n2c(Cc3cccs3)nnc2SCC(=O)OC(C)C)cc1`, the fluorescence intensity was 23800 (active). Take `Cc1cc(N2CCN(Cc3ccc4c(c3)OCO4)CC2)n2ncnc2n1`: the fluorescence intensity is 21200 (active). In the case of `CC(Oc1ccc(Cl)cc1)C(=O)OCC(=O)Nc1ncc(Cl)cc1Cl` (stereo not drawn), the fluorescence intensity was 2090 (inactive).

In the case of `O=C(Oc1ccc(-c2nc(-c3ccccn3)no2)cc1)c1ccccc1`, the fluorescence intensity is 3190 (inactive).

With `Cc1ccc(-c2c[n+](CC(=O)Nc3ccccc3)c3n2CCC3)cc1`, the fluorescence intensity was 3860 (inactive). With `CCCSc1nsc(N)n1`, the fluorescence intensity was 17300 (active).

For the molecule `CS(=O)(=O)N(CC(=O)N1CCOCC1)c1cccc(Cl)c1Cl`, the fluorescence intensity was 4130 (inactive). For the molecule `O=C(CN1CCOCC1)N1CCCc2c1c(=O)oc1ccc(OCc3ccccc3)cc21`, the fluorescence intensity is 22500 (active). `CCOC(=O)c1nnn(-c2nc(OC)nc(N(C)C)n2)c1-c1ccccc1`: the fluorescence intensity is 4860 (inactive). For the molecule `CCCC1=Nc2cc(C(=O)NCc3ccco3)ccc2Sc2ccccc21`, the fluorescence intensity was 7310 (inactive). `Cc1ccc2nc(NCCCNC(=O)c3cnccn3)c(C#N)cc2c1`: the fluorescence intensity is 20100 (active). Then `CCOC(=O)[C@]12CCC=C1N(Cc1ccccc1)C(=O)[C@H](CC(=O)N1CCCC1)C2`, with 5780 (inactive). Then `COCCCn1c(=O)/c(=C/c2ccccc2OC(C)C)s/c1=C(\C#N)C(=O)Nc1ccc(C(=O)O)cc1`, with 4090 (inactive); and `CC1CCc2c(sc3nc4n(c(=O)c23)CCS4)C1` (stereo not drawn), with 8310 (inactive). Consider `O=C1CCCC2=C1C(c1cccs1)CC(=O)N2c1ccc(F)cc1` (stereo not drawn), for which the fluorescence intensity was 3220 (inactive). Next, `COc1ccc(CCn2c(O)c(C=NCCCn3ccnc3)c(=O)[nH]c2=O)cc1OC`: 22700 (active). For the molecule `CCCOc1ccc(/C(O)=C2/C(=O)C(=O)N(CCN(C)C)C2c2ccc(OC)c(OC)c2)cc1` (stereo not drawn), the fluorescence intensity is 4510 (inactive). On to `COc1ccc(C(O)c2nc(-c3ccc4c(c3)OCO4)cs2)cc1` (stereo not drawn), for which the fluorescence intensity is 2970 (inactive).

Consider `C=CCn1c(SCn2nnc3ccccc3c2=O)nnc1-c1ccc(Cl)cc1`, for which the fluorescence intensity is 15200 (inactive).

Take `COC(=O)c1ccc2nc(-c3ccccc3)c(Cc3ccc(OC)cc3C)n2c1`: the fluorescence intensity is 7120 (inactive).

With `COc1ccc(C(C#N)N2N=C(C)CC2(C)C)cc1` (stereo not drawn), the fluorescence intensity is 4130 (inactive). Next, `O=C(NC1CCCC1)C1c2ccccc2OCC(=O)N1Cc1ccccc1` (stereo not drawn): 5910 (inactive); `Cc1cc(Br)cn2c(Cc3ccsc3)c(-c3ccc(C#N)cc3)nc12`: 4980 (inactive); `COc1ccc(C(=O)NC2(C(F)(F)F)NC(=O)N(CCCc3ccccc3)C2=O)c(OC)c1OC` (stereo not drawn): 8270 (inactive). For the molecule `O=C(Nc1ccc2c(c1)OCCO2)C(C1CC1)N1CCC(Cc2ccccc2)CC1` (stereo not drawn), the fluorescence intensity was 5440 (inactive). Next, `CCOC(=O)C1=C(C)NC(C)=C(C(=O)OCC)C1C1=COCCO1`: 5040 (inactive); `COc1ccc(NC(C)=O)cc1NC(=O)CN1CCN(C2c3ccccc3-c3ccccc32)CC1`: 4260 (inactive); `CCNc1nc(NC(C)C)nc(N2CC(=O)N(CC(=O)OCC)C2=N)n1`: 10500 (inactive).

Consider `NC(Cc1ccc(F)cc1)c1csc(Nc2nncc3ccccc23)n1` (stereo not drawn), for which the fluorescence intensity was 3900 (inactive). In the case of `Cc1ccc2[nH]c(=O)c(CN(CCCN(C)C)C(=O)Nc3cccc(Cl)c3)cc2c1`, the fluorescence intensity is 21500 (active). Next, `CC1(C(=O)NS(=O)(=O)c2ccc(Cl)cc2)CCN1C(=O)CC1CCCC1` (stereo not drawn): 3020 (inactive); `O=C(/C=C/NCc1ccc(F)cc1)c1ccccc1`: 2490 (inactive). As to `NC(=O)CC(NC(=O)Cc1cccc2ccccc12)c1ccc(NCc2cc(F)ccc2F)c([N+](=O)[O-])c1` (stereo not drawn), the fluorescence intensity was 4100 (inactive).

On to `O=C(Cc1csc(Nc2nc(=S)[nH]c3ccccc23)n1)NCCCN1CCN(c2cccc(Cl)c2)CC1`, for which the fluorescence intensity is 4240 (inactive). On to `CCC(CC)C(=O)N1CCN(c2cccc(C)c2C)CC1`, for which the fluorescence intensity was 2200 (inactive). `CC(=O)NS(=O)(=O)c1ccc(NC(=S)NC(=O)C(C)(C)C)cc1`: the fluorescence intensity was 24700 (active). For `Oc1ccc(CNc2ccccc2O)cc1`, the fluorescence intensity was 3590 (inactive). Take `C=C(C)C(=O)O[C@H]1C/C(C)=C\C(=O)/C=C(\C)[C@H](O)[C@@H]2OC(=O)C(=C)[C@@H]21`: the fluorescence intensity was 2760 (inactive). For `O=C(Nc1cccc(NC(=O)c2ccco2)c1)c1cnccn1`, the fluorescence intensity is 23700 (active). On to `O=C(NCc1ccc(F)cc1)c1cc(C2CCCCN2C(=O)c2cccs2)on1` (stereo not drawn), for which the fluorescence intensity is 3580 (inactive).

Consider `O=C(CNS(=O)(=O)c1ccccc1)N1CCN(C(=O)c2ccco2)CC1`, for which the fluorescence intensity is 5790 (inactive). Consider `CC(C)CNC(=O)C1(C)CCCN1C(=O)CSc1ccccc1` (stereo not drawn), for which the fluorescence intensity was 3520 (inactive). For the molecule `CC12CN3CC(C)(CN(C1)C3c1cccs1)C2` (stereo not drawn), the fluorescence intensity is 8490 (inactive).

As to `CSc1cccc(NC(=O)C2CCCN2S(=O)(=O)c2ccc3c(c2)CCC(=O)N3)c1` (stereo not drawn), the fluorescence intensity was 22100 (active). In the case of `C[C@@H]1CN([C@@H](C)CO)C(=O)c2c(c3ccccc3n2C)-c2ccccc2CO[C@H]1CN(C)C(=O)C1CC1`, the fluorescence intensity was 3570 (inactive). On to `C/C(=N/NC(=O)CCc1ccccc1)c1ccco1`, for which the fluorescence intensity is 2010 (inactive).

As for `COc1ccc(CCNC(=O)c2c(C)nn(-c3ccccc3)c2Cl)cc1`, the fluorescence intensity is 5520 (inactive).

For `N#CC1=C(N)Oc2cc(O)ccc2C1C1CCCCC1` (stereo not drawn), the fluorescence intensity was 4810 (inactive). For the molecule `COCCNS(=O)(=O)c1cc(Br)ccc1OC`, the fluorescence intensity was 24900 (active). Consider `CN(C)CCNC(=O)Nc1cccc(Cl)c1Cl`, for which the fluorescence intensity is 2400 (inactive).

As for `CCCn1nc2cc(C(=O)NCc3ccccc3)ccc2c1OCC`, the fluorescence intensity is 4050 (inactive). In the case of `COc1ccc(C(=O)CSc2nnc(COc3ccccc3)n2Cc2ccco2)cc1`, the fluorescence intensity was 23900 (active). As for `Cc1ccc(NS(=O)(=O)c2ccc(-c3coc(C)n3)cc2)c(C)c1`, the fluorescence intensity was 5350 (inactive).

As for `C=CCSc1nnc(Cn2c(=O)sc3ccccc32)n1C`, the fluorescence intensity was 5480 (inactive).
